Measured values reported in PubChem BioAssay AID827 (SRMLSC, 2007).
Among all 140,000 compounds or so, about 1,700 (1.2%) were called active.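 How the source made its calls: active means viability at or below a set limit, 4 SD under the median of all tested compounds (cut at about 3.7% in these data); inactive means the rest.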 Only a selection was taken, and actives are over-represented in it overall.

Test: growth suppression of PTEN-null HCT116, primary screen, cell-based, CellTiter-Glo (AID 827);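 further: PTEN knockout HCT116 line with beta catenin targeted HCT116 as companion control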
Conditions: 60 h, at 10 µM, stronger effect = lower value

Row | SMILES | viability
1 | CCCCC(=O)N/N=C/c1c(O)n(CC)c(=S)n(CC)c1=O | 11.8% (inactive)
2 | CN(C)CC1CCCCC1OC(=O)c1ccc(Cl)c(Cl)c1 (stereo not given) | 82.2% (inactive)
3 | Cc1cccc(-n2c(O)c(/C=N/N3CCOCC3)c(=O)[nH]c2=S)c1 | 108% (inactive)
4 | CN(C)c1ccc(/C=C2\CC3C4CC=C5CC(O)CCC5(C)C4CCC3(C)C2=O)cc1 (stereo not given) | 2.86% (active)
5 | O=c1[nH]c(=S)n(C2CC2)c(O)c1/C=N/N1CCOCC1 | 95.3% (inactive)
